# In PubChem BioAssay:
# Values joined by “and” are separate entries in the source; they are usually repeats but may differ in a detail not shown here. Equal values may be shown once. Inconclusive results are not listed. Active and inactive are the calls of the source. Unless noted, no cut-off is given here; in the data, nearly all actives have AC50 up to about 26 µM.
# Columns and labels:
# [1] = growth inhibition of DIPG glioma cells, dose response, cell-based, SU-DIPG-XVII, MIPE5.0, CellTiter-Glo, qHTS (AID 1347060); conditions: SU-DIPG-XVII viability, CellTiter-Glo ATP luminescence;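 for AC50: cells exposed to compound for 48 hours before viability readout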
# [2] = growth inhibition of DIPG glioma cells, dose response, cell-based, SU-DIPG-XIII, MIPE5.0, CellTiter-Glo, qHTS (AID 1347064; cut-off not given, nearly all actives have AC50 up to about 23 µM;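 for AC50: cells exposed to compound for 48 hours before the viability read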); conditions: SU-DIPG-XIII viability, CellTiter-Glo ATP luminescence
# [3] = SU-DIPG-VI glioma cell viability, MIPE4.0 library, CellTiter-Glo luminescence, qHTS (AID 1347066; cut-off not given, nearly all actives have AC50 up to about 30 µM;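 note: cells exposed to compound for 48 hours before readout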); conditions: CellTiter-Glo ATP luminescence
# [4] = JHH-DIPG-1 glioma cell viability, MIPE5.0 library, CellTiter-Glo luminescence, qHTS (AID 1347067); conditions: JHH-DIPG-1 glioma viability, CellTiter-Glo ATP luminescence;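 note: cells exposed to compound for 48 hours before readout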
# [5] = SU-DIPG-XXV glioma cell viability, MIPE5.0 library, qHTS (AID 1347068; cut-off not given, nearly all actives have IC50 up to about 30 µM;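 for IC50: cells exposed to compound for 48 hours before viability readout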)
# [6] = sensitizers of A549 cells to miR-34 induction, primary screen, imaging, A549 dox-inducible miR-34, nuclei and caspase counts (AID 1347080;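 active = compounds whose cell count with miR-34 switched on is under 0.7 times the count with it off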); conditions: A549 miR-34 inducible, Hoechst nuclei count, 48 h
# [7] = survival rescue of mitochondrial mutant cells in low glucose, primary screen, MELAS cybrids, Rieske KO mouse fibroblasts, CellTiter-Glo (AID 1508586;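 active = mean z-score across replicates of 1.96 or higher in either the MELAS or the Rieske mutant cell line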;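 note: z relative to plate mean and SD of compound and empty wells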)
# [8] = viability loss in pontine glioma line – cell-based, SU-DIPG-XXV, MIPE5.0, CellTiter-Glo, qHTS, dose response (AID 1347065); conditions: CellTiter-Glo ATP luminescence;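 note: cells exposed to compound for 48 hours before ATP readout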
# [9] = phospholipid biosynthesis inhibitors in animal cells, primary screen, cell-based, LOPAC library, screen 4 (AID 1347384; call rule not given here); conditions: phospholipid biosynthesis inhibition screen, at 10 µM
# [10] = circadian clock period modulators, cell-based, LOPAC library, luminescence reporter (AID 2774; call rule not given here;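 note: values are relative to mean of DMSO wells on each plate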); conditions: circadian reporter cells, at 7 µM, actives lie on both sides
# [11] = hESC survival regulators, cell-based (AID 493140; call rule not given here;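 note: cells exposed to compounds for four days before counting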); conditions: human embryonic stem cell survival screen; stronger effect = higher value
# [12] = liver-stage malaria parasite growth inhibition, primary screen, cell-based, HepG2, luciferase luminescence, HepG2 viability (AID 624349; in the data active = parasite load remaining mostly below about 12%, no sharp cut-off; inactive = mostly above about 10%;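 note: 100% = mean of DMSO negative control wells on the same plate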); conditions: P. berghei liver stage in HepG2, luciferase luminescence, concentration not given here; parasite load remaining: stronger effect = lower value; viability: measured here: HepG2 viability without parasites
# [13] = test system: Hepatitis C virus NS3 helicase; assay: HCV NS3 helicase inhibitors, primary screen, biochemical, fluorescence polarization, LOPAC1280 library (AID 687035; in the data active = inhibition above about 37%); conditions: Purified HCV NS3 helicase, Cy5-dT15 ssDNA binding fluorescence polarization; stronger effect = higher value; concentration not given here
# [14] = Cy5 fluorescence quenching or enhancement artefacts, artefact control for HCV NS3 helicase inhibitor project, biochemical, LOPAC1280 (AID 687037; call rule not given here); conditions: Cy5-DNA-NS3h complex fluorescence interference counterscreen
# [15] = inhibitors of Cryptococcus chitosan production, flow cytometry, Cibacron Brilliant Red staining (AID 1347148; call rule not given here;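 note: compound exposure lasted three days at 37 degrees C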); conditions: Cryptococcus neoformans chitosan, stronger effect = lower value; at 10 µM unless noted
# [16] = viability rescue of complex I mutant cybrids, primary screen, cell-based, galactose medium, ATP luminescence (AID 1645843;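 active = z-score of at least 1.8 in each of two replicates, scored against plate mean and spread of sample wells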;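 note: positive z means more ATP and so rescue of galactose-driven cybrid death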); conditions: complex I mutant cybrid cells, 72 h, stronger effect = higher value
# [17] = stronger effect = lower value, cell number ratio, induced over uninduced
# [18] = measured here: relative caspase fold change +Dox/-Dox
# [19] = measured here: total cells with miR-34 induction, stronger effect = lower value
# [20] = measured here: total cells without miR-34 induction
compound,measurement,setting,value
CN1CCN(c2ncc(-c3cc(Cl)cc(Cl)c3Cl)c(N)n2)CC1,outcome,[1],inactive
same,outcome,[2],inactive
same,outcome,[3],inactive
same,outcome,[4],inactive
same,outcome,[5],inactive
CNC(=O)c1ccc2c(C(=Nc3cccc(CN(C)C)c3)c3ccccc3)c(O)[nH]c2c1,outcome,[1],inactive
same,outcome,[2],inactive
same,outcome,[3],inactive
same,outcome,[4],inactive
same,outcome,[5],inactive
same,fold change,[6]; [17],0.967 (inactive)
same,fold change,[6]; [18],0.894
same,cell count,[6]; [19],7720
same,cell count,[6]; [20],7990
same,z-score,"[7]; MELAS cybrid survival, CellTiter-Glo 48 h, stronger effect = higher value",-0.483 (inactive)
same,z-score,"[7]; Rieske KO mouse fibroblast survival, CellTiter-Glo 72 h",-0.984
C[N+](C)(C)CC(=O)O,outcome,[1],inactive
same,outcome,[2],inactive
same,outcome,[8],inactive
same,outcome,[5],inactive
same,outcome,[9],inactive
CC(C)=CCC[C@](C)(O[C@@H]1O[C@H](CO[C@@H]2O[C@H](CO)[C@@H](O)[C@H](O)[C@H]2O)[C@@H](O)[C@H](O)[C@H]1O)[C@H]1CC[C@]2(C)[C@@H]1[C@H](O)C[C@@H]1[C@@]3(C)CC[C@H](O[C@@H]4O[C@H](CO)[C@@H](O)[C@H](O)[C@H]4O[C@@H]4O[C@H](CO)[C@@H](O)[C@H](O)[C@H]4O)C(C)(C)[C@@H]3CC[C@]12C,outcome,[1],inactive
same,outcome,[2],inactive
same,outcome,[4],inactive
same,outcome,[5],inactive
CC(C)[C@H]1C(=O)N[C@@H](CCCN=C(N)N)C(=O)NCC(=O)N[C@@H](CC(=O)O)C(=O)N[C@H](Cc2ccccc2)C(=O)N1C,outcome,[1],inactive
same,outcome,[2],inactive
same,outcome,[4],inactive
same,outcome,[5],inactive
CCCN1CCN(c2ccc(C(=O)NC3(C(=O)NCC#N)CCCCC3)cc2)CC1,outcome,[1],inactive
same,outcome,[2],inactive
same,outcome,[4],inactive
same,outcome,[5],inactive
COc1ccc2c(C(=S)N(C)CC(=O)O)cccc2c1C(F)(F)F,outcome,[1],inactive
same,outcome,[2],inactive
same,outcome,[4],inactive
same,outcome,[5],inactive
COc1ccc(Cl)c(Nc2nc3ccccc3nc2NS(=O)(=O)c2cccc(NC(=O)C(C)(C)N)c2)c1,AC50,[1],14.8 µM (active)
same,AC50,[8],10.5 µM (active)
Cn1c(=O)c(-c2c(Cl)cccc2Cl)cc2cnc(Nc3cccc(C(=O)O)c3)nc21,AC50,[1],1.48 µM (active)
same,AC50,[2],2.35 µM (active)
same,outcome,[5],inactive
Cc1cccc(Nc2nc(N[C@@H]3CCCC[C@@H]3N)ncc2C(N)=O)c1,AC50,[1],18.6 µM (active)
same,AC50,[8],18.6 µM (active)
Cc1noc(-c2ccc(-c3ccc(C4(C(=O)O)CC4)cc3)cc2)c1NC(=O)O[C@H](C)c1ccccc1,AC50,[1],23.5 µM (active)
same,AC50,[8],23.5 µM (active)
CONC(=O)Nc1ccc(-c2sc3c(c2CN(C)Cc2ccccc2)c(=O)n(-c2ccccc2)c(=O)n3Cc2c(F)cccc2F)cc1,outcome,[1],inactive
same,outcome,[2],inactive
same,outcome,[5],inactive
O=S(=O)(c1cccc2c(I)cccc12)N1CCCNCC1,period change,[10],0.03 h (inactive)
same,survival,[11],70.8 (inactive)
same,parasite load remaining,[12],33.8% (inactive)
same,viability,[12],77.3%
same,inhibition,[13],-1% (inactive)
same,fluorescence ratio (interference),[14],0.9 (inactive)
same,outcome,[1],inactive
same,outcome,[2],inactive
same,outcome,[4],inactive
same,fold change,[6]; [17],0.977 (inactive) and 0.963 (inactive)
same,fold change,[6]; [18],0.686 and 1.04
same,cell count,[6]; [19],7130 and 3010
same,cell count,[6]; [20],7300 and 3130
same,fold fluorescence,[15],13.8 [at 120.1 µM] (inactive)
same,outcome,[9],inactive
same,z-score,[16],-0.91 (inactive)
COc1ccc(Oc2cc(NCCC(F)(F)F)c3ncc(-c4ccc(C(=O)NC5CC5)c(C)c4)n3n2)c(F)c1F,AC50,[1],0.059 µM (active)
same,AC50,[8],0.372 µM (active)
Cc1cccc(-c2[nH]ncc2-c2ccc(F)c(-c3cnn(CCO)c3)c2)n1,outcome,[1],inactive
same,outcome,[2],inactive
same,IC50,[5],26.3 µM (active)
Cc1nc2ccc(-n3ncc(C(=O)c4cc5ccccc5[nH]4)c3N)cc2[nH]1,AC50,[1],0.468 µM (active)
same,AC50,[8],0.833 µM (active)
CCN(CC)C(=O)Cc1csc(NS(=O)(=O)c2cccc(Cl)c2C)n1,outcome,[1],inactive
same,outcome,[8],inactive
CCOc1ccccc1N=Nc1c(C)[nH]n(-c2nc(-c3ccccc3)cs2)c1=O,outcome,[1],inactive
same,outcome,[2],inactive
same,outcome,[4],inactive
same,outcome,[5],inactive
CC(C)Oc1ccc(-c2nc(-c3cccc4c3CC[C@@H]4NCCO)no2)cc1C#N,AC50,[1],20.9 µM (active)
same,AC50,[8],16.6 µM (active)
CCn1nc(C2CCN(C(=O)CCO)CC2)nc1-c1cnc(N)c(-c2nnc(C(C)(C)C)o2)n1,AC50,[1],5.9 µM (active)
same,AC50,[8],2.09 µM (active)
CON(C)C(=O)N1N=C(c2cc(F)ccc2F)S[C@@]1(CCCN)c1ccccc1,AC50,[1],0.00525 µM (active)
same,AC50,[8],0.00934 µM (active)
CCOC(=O)c1ccnc(CNCC(=O)N(CC)CCN(C)C)c1,outcome,[1],inactive
same,outcome,[2],inactive
same,outcome,[5],inactive
COc1ccc2c(c1)[C@]1(C[C@H]1c1ccc3c(/C=C/c4ccc(CN5C[C@@H](C)O[C@@H](C)C5)cc4)n[nH]c3c1)C(=O)N2,AC50,[1],4.17 µM (active)
same,AC50,[8],0.0417 µM (active)
CC(C)N(C[C@H]1O[C@@H](n2cnc3c(N)ncnc32)[C@H](O)[C@@H]1O)C1CC(CCc2nc3ccc(C(C)(C)C)cc3[nH]2)C1 (stereo not given in full),outcome,[1],inactive
same,outcome,[2],inactive
same,outcome,[4],inactive
same,outcome,[5],inactive
COc1cc(-c2cc(-c3ccc(N4CCNCC4)cc3)cnc2C)cc(OC)c1OC,outcome,[1],inactive
same,outcome,[2],inactive
same,outcome,[5],inactive
CNC(=O)[C@H](Cc1c[nH]c2ccccc12)NC(=O)[C@@H](CC(=O)NO)CC(C)C,outcome,[1],inactive
same,outcome,[2],inactive
same,outcome,[4],inactive
same,outcome,[5],inactive
same,fold change,[6]; [17],1.03 (inactive)
same,fold change,[6]; [18],0.925
same,cell count,[6]; [19],4790
same,cell count,[6]; [20],4630
same,fold fluorescence,[15],4.97 [at 128.7 µM] (inactive)
